Compounds with a hit are over-represented: about 7% of the library has one in this group of screens.
S2 tox – viability counter-screen for ATXN expression inhibitors | S2 cells (HEK-293 line with an ATXN2-luciferase reporter) viability, CellTiter-Fluor protease fluorescence, 24 h | Potency, µM (series often up to 56.7 µM), most hits filed as cytotoxic | 400,000 compounds, 0.49% hits; further: nearly all actives have a fitted effect of over 40% in size
Integrin act MD – activators of alpha7 integrin expression for muscular dystrophy. 350,000 compounds, 0.064% hits. Potency, µM (highest dose often 38.3 µM), actives largely listed as activators. alpha7betagal myoblasts, beta-gal FDG fluorescence, 48 h. AID 624291; further: nearly all actives have a fitted effect of over 60% in size
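alpha7betagal+/- myoblasts (passage 13, 250/well) treated 48 h at 37C with compounds at 1:260 dilution of DMSO stock. Lysed, then beta-galactosidase activity read as FDG fluorescence (ex 480/em 540) after 30 min, with pre-read for autofluorescence.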
DRD3 agonist – D3 dopamine receptor (human) agonism; P35462; D3R DiscoveRx beta-arrestin cells, luminescence, 90 min; max activation, %; 410,000 compounds, 0.58% hits; AID 652048; in the data active means max activation above about 30%
Target sequence (P35462 whole entry, looked up): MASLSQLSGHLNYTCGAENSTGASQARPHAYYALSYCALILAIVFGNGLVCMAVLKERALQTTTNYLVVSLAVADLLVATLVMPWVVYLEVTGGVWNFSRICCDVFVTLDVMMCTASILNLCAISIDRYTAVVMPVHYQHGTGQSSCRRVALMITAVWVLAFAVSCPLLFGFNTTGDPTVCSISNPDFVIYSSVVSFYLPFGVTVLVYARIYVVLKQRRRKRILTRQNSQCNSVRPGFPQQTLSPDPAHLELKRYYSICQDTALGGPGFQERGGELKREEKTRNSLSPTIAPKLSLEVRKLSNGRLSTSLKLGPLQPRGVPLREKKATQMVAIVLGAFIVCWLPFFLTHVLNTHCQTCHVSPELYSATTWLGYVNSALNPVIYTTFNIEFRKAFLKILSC
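Agonist-mode cell screen: cells plated at 1500/well and incubated overnight at 37 °C, then exposed to library compounds for 90 min at 37 °C. Detection reagent was added for 30–60 min at room temperature, and luminescence was read.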
DRD3 antagonist – antagonists of human D3 dopamine receptor. AID 652054. 360,000 compounds, 2.5% hits. P35462. max response, negative = inhibition, %. D3R cells, DiscoveRx beta-arrestin luminescence, antagonist mode; active compounds read low; in the data active means max response below about -50%; inconclusive means no clear call, values can overlap the other calls
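Cells plated overnight at 1500 cells/well, then exposed to library compounds with dopamine controls for 90 minutes at 37 degrees C. DiscoveRx reagent added for 30–60 minutes at room temperature; luminescence read, quantitative HTS format.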
IL1B secr inh – blocks inflammasome-driven IL-1 beta release; THP-1 LPS/ATP IL-1B secretion, AlphaLISA, 16 h; active compounds read low; 360,000 compounds, 4.7% hits; activity change, % at 57.5 µM; AID 743279; in the data active means activity change below about -50%; inconclusive means mostly about -30% to -49%
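THP-1 cells pretreated 1 hr with compounds (up to 57.5 uM final), then stimulated with LPS (250 ng/mL final) plus ATP (1.25 mM final); secreted IL-1B measured by AlphaLISA after 16 hr, decreased signal indicating inhibition.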
ATXN2 expr inh – inhibitors of ATXN2 expression. HEK-293 ATXN2-luciferase reporter, luminescence, 24 h. Potency, µM (highest dose often 57 µM), usual class: inhibitors. 360,000 compounds, 0.72% hits. AID 1745845; further: nearly all actives have a fitted effect of over 55% in size
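qHTS (up to 57 uM final) was run with 24 h compound exposure of reporter cells at 37 °C. Each well was multiplexed: SteadyGlo luminescence measured ATXN2-luciferase expression after a fluorogenic Gly-Phe-AFC viability readout (25 uM final).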
A number is an active result; . = inactive; ? = inconclusive; / = no result shown; [ ] = remark or other dose. Unless noted, the call rests on the fitted dose curve; in most records, active means well fitted curve in the direction sought with a large enough effect; inconclusive means small, poorly fitted or top-dose-only effect, or another doubt; inactive means no such curve, though single readings can be large; an effect the other way counts as inactive or inconclusive.

SMILES	S2 tox	Integrin act MD	DRD3 agonist	DRD3 antagonist	IL1B secr inh	ATXN2 expr inh
CC(C)(C)OC(=O)CNC(=O)c1nc[nH]c1C(=O)N1CCNCC1	.	.	.	?	.	.
O=C(Cc1ccccc1[N+](=O)[O-])NC1CCN(Cc2ccccc2)CC1	.	.	.	.	.	.
Cc1ccc(Cn2ncc(Cl)c(Cl)c2=O)cc1	/	.	.	?	-103	?
Cc1c(NC(=O)C(C)OC(=O)c2cccc(S(=O)(=O)N3CCOCC3)c2)c(=O)n(-c2ccccc2)n1C (centres undefined)	/	.	.	.	.	/
Cn1c(-c2cccc(Br)c2)cnc1NCc1cccnc1	.	.	.	-60	.	.
CC12CCC(=O)N1C(C(=O)Nc1ccc(Cl)c(S(=O)(=O)N3CCCCC3)c1)CS2 (centres undefined)	?	.	.	.	.	.
COC(=O)c1cc2c(ccn2-c2ccc(F)cc2)n1Cc1ccc(OC(C)=O)cc1	?	.	.	.	.	.
CCOc1ccccc1NC(=S)NC(=O)CCCOc1ccc(Cl)cc1Cl	.	.	.	-109.5	.	.
CCOCCCNC(=S)NCCCNc1nc2c(C)c(C)ccc2cc1C#N	.	.	.	.	-95	.[11.3 µM]
COc1cccc(-c2nnc3n2N=C(c2cc(OC)ccc2OC)CS3)c1	?	.	.	.	?	.
CC(=O)c1sc(NC(=O)C=C(C)C)nc1C	.	.	.	.	.	.
C[C@H](NC(=O)c1nc[nH]c1C(=O)N[C@@H](Cc1ccccc1)C(=O)OCc1ccccc1)C(=O)OCc1ccccc1	.	.	.	.	.	.
O=C(NC1CCN(Cc2ccccc2)CC1)c1ccc(Cl)cc1Cl	.	.	.	?	.	/
Cc1cc(-c2nc3ncccc3o2)ccc1NC(=O)c1ccc(Br)cc1	.	/	.	/	/	.
CC(C)Nc1nc(NCCOc2ccccc2Cl)c2sc(-c3ccccc3)cc2n1	?	/	.	?	-103	?
CCCCS(=O)(=O)N1CCCC(C(=O)NCCc2ccccc2)C1 (centres undefined)	?	7.08µM	.	.	.	/
COc1ccc(Cl)cc1NC(=O)CN(C)C(=O)Cc1n[nH]c(=O)c2ccccc12	?	.	.	?	.	.
O=C(Nc1cnc2sccn2c1=O)c1ccccc1Cl	.	.	.	.	.	.
Cc1ccc(S(=O)(=O)Oc2ccc(/C=N/NC(=O)c3nn(C)cc3Cl)cc2)cc1	.	.	.	.	.	.
Cn1c(SCC(=O)O)nnc1C1CCCCC1	.	.	.	.	.	.
CC(C)CCNC(=O)C(=O)NC1CCCC1	.	.	.	.	.	.
Cc1[nH]n(-c2ccccc2)c(=O)c1/C=N/N1C(=O)c2ccc3c4c(ccc(c24)C1=O)CC3	.	.	.	.	-88	?
CCOC(=O)CSc1n[nH]c(=S)s1	.	.	.	.	.	.
CCOc1cc(C(=O)Nc2ccc3c(c2)OCO3)ccc1OC(F)F	.	.	.	.	-65	.
Cc1ccc(S(=O)(=O)CC(CN2CCOCC2)N2CCOCC2)cc1 (centres undefined)	.	.	.	.	-62	.[11.3 µM]
SMILES	S2 tox	Integrin act MD	DRD3 agonist	DRD3 antagonist	IL1B secr inh	ATXN2 expr inh
CCOC(=O)[C@]12CCCC=C1N(Cc1ccc(Cl)cc1Cl)C(=O)[C@H](CC(=O)NCc1cccc(C(F)(F)F)c1)C2	?	/	.	.	-55	?
CC1CCC(C(C)C)C(OC(=O)Cn2c(-c3ccc(Cl)cc3)[n+](C)c3ccccc32)C1 (centres undefined)	?	.	.	?	-91	?
CC/C(=N\NC(=O)C1CC1)c1cccc(Cl)c1	.	.	.	.	.	.
Cc1ccc(C(OCC(C)(C)C[N+](C)(C)C)c2ccccc2)cc1 (centres undefined)	.	.	.	.	-52	.
O=S(=O)(Nc1ccc2c(c1)nc1n2CCN(Cc2ccccc2)C1)c1ccc(F)cc1	.	.	.	.	.	.
COc1ccc([N+](=O)[O-])cc1NC(=O)C(C)OC(=O)C1CCC1 (centres undefined)	.	?	.	.	.	.
CCN1C[C@@H]2[C@@H]3C(=O)N(Cc4ccccc4)C(=O)[C@@H]3[C@](C)(C(=O)OC)N2C1=NC1CCCCC1	.	.	.	.	.	.

Screening results as filed in PubChem.
